# Source: PubChem (National Center for Advancing Translational Sciences (NCATS))
# Epigenetic reg – Quantitative High-Throughput Screen for Regulators of Epigenetic Control; murine LDR cells, GFP reporter derepression, 30 h; hit rate 0.2% among 280,000; Potency, µM (titrated, usually from 53.9 µM), for inactives: at the highest dose GFP activation, actives largely listed as activators; also: % of control where 0% means no effect; nearly all actives have a fitted effect of over 60% in size
#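 Reporter derepression read as number of fluorescent GFP-positive objects, 20-120 um in size, counted by laser-scanning cytometer. Mouse LDR line with an epigenetically silenced CMV-GFP locus; compound incubation 30 h, 37 C.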
# PINK1 modulator – A Quantitative High throughput Screen to Identify Chemical Modulators of PINK1 Expression; AID 624263, 2012; Potency, µM (doses to about 76.6 µM), without a hit: top-dose activation (PINK1 increase), most hits filed as activators; PINK1 immunofluorescence, high-content cytometry, 24 h; hit rate 0.2% among 410,000; active = well fitted activation curve with a large enough effect; inconclusive = small, poorly fitted or top-dose-only effect; cell line not stated here; also: % of control where 0% means no effect; nearly all actives have a fitted effect of over 65% in size
#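 Fluorescence from anti-PINK1 antibody, together with nuclear and cell stains, was scanned on a laser-scanning cytometer. Before staining, stable-line cells were incubated 24 hours with compounds at 5 concentrations; primary antibody 12 h at 10 degrees C.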
# Vif-APOBEC3G blk – qHTS for Inhibitors of Vif-A3G Interactions: qHTS. hit rate 0.076% among 410,000. Potency, µM (highest dose often 46.1 µM), without a hit: at the highest dose activity, negative = active, actives largely listed as inhibitors. HeLa A3G-eYFP + Vif (tagged APOBEC3G with the HIV-1 protein that degrades it), YFP fluorescence, overnight. DNA dC->dU-editing enzyme APOBEC-3G (Homo sapiens), Q9HC16; also: % is scaled to controls: 0 for no effect and ±100 for the full control effect; nearly all actives have a fitted effect of over 60% in size
# Target sequence (Q9HC16 whole entry, looked up): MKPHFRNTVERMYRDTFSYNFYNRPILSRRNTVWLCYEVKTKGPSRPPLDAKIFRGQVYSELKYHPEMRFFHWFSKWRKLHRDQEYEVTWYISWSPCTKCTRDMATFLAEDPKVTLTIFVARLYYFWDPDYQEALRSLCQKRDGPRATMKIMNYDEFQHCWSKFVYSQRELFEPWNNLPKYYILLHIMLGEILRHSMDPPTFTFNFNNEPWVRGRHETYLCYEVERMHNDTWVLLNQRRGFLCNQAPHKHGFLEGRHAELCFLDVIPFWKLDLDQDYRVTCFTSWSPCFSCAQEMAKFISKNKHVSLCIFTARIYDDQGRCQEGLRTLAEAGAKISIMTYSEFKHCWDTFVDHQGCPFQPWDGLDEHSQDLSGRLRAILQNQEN
#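 HeLa cells stably expressing Vif and C-terminally eYFP-tagged A3G, seeded overnight at 37 deg C, then exposed to compound by pintool overnight at 37 deg C. Rise in yellow fluorescence (Ex 488/Em 500-530, Acumen) marks blocked Vif-driven A3G degradation.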
# Vif-A3F inh – qHTS for Inhibitors of Vif-A3F Interactions: qHTS; HeLa A3F-eYFP + Vif (tagged APOBEC3F with the HIV-1 protein that degrades it), YFP fluorescence increase; Potency, µM (series often up to 46.1 µM), inactives show at the top dose activity, negative = active; hit rate 0.2% among 390,000; AID 602313, 2012; also: % of control where 0% means no effect; nearly all actives have a fitted effect of over 65% in size
#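 HeLa cells stably expressing A3F-eYFP plus Vif, plated and incubated overnight at 37 deg C, then exposed to compounds overnight at 37 deg C. Blocked degradation read as raised yellow fluorescence (Ex 488/Em 500-530).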
# * hit, by the source's call; ? = inconclusive; . = not tested or not shown; ! = not confirmed by another sample; [ ] = dose if it differs, or a comment. Sampled rows, rich in hits. Any-hit rate of the full collection: about 0.51%. Unless noted, calls follow the shape of the dose curve; as a rule, active = well fitted curve in the direction sought with a large enough effect; inconclusive = small, poorly fitted or top-dose-only effect, or another doubt; inactive = no such curve, though single readings can be large; an effect the other way counts as inactive or inconclusive. Potency is read from the fitted curve at half-maximal effect.
SMILES,Epigenetic reg,PINK1 modulator,Vif-APOBEC3G blk,Vif-A3F inh
COc1cc(/C=C2\NC(=S)N(C)C2=O)ccc1O,-6%,2%,-10%,-11%
CC(C)(C)NC(=S)NNC(=O)c1cccc(Br)c1,18µM*,2%,2%,-4%
COc1ccc(N=Cc2c(O)n(-c3ccc(OC)cc3)c(=O)c3ccccc23)cc1,?,?,-1%,11µM*
c1ccc2sc(N3CCN(Cc4ccc5c(c4)OCO5)CC3)nc2c1,1%,.,.,.
O=C(CSc1nc2ccc([N+](=O)[O-])cc2[nH]1)NC1CCCCC1,-1%,?,3%,2%
O=S(=O)(c1ccc2c(c1)OCCO2)N1CCC(c2nc3ccccc3s2)CC1,6%,11µM*,0%,-5%
COc1ccccc1Nc1nc(Cl)c(C=O)s1,4%,1%,?,?
CC(=O)Nc1ccc(C2=CC(=O)C[C@H](c3ccc(Cl)cc3)C2)cc1,.,5%,?,22µM*
c1ccc2c(c1)nc(N1CCOCC1)c1nnnn12,2%,1%,0%,3.2µM*
CCOC(=O)/C(=C\C=C1/Sc2cc(OCC)c(OCC)cc2N1CC)C(C)=O,5.6µM*,?,9%,-89%
CCOC(=O)CN1C=C(c2ccc3ccccc3n2)C(C[N+](=O)[O-])c2ccccc21 (stereo unspecified),3%,1%,13µM*,?
CN=C1NN=C(c2cc(C)n(-c3c(C)n(C)n(-c4ccccc4)c3=O)c2C)CS1,1%,-1%,-7%,5%
CCOC(=O)CCc1ccc(NC(=O)/C=C/c2ccc([N+](=O)[O-])o2)cc1,.,-3%,7.9µM*,11µM*
COc1ccc(-c2ccc3c(c2)S(=O)(=O)c2cccc(C(=O)NCc4cccc(OC(F)(F)F)c4)c2C3=O)cc1OC,.,4.5µM*,?,?
ClCc1nc2ccccc2n1Cc1ccccc1,.,0%,?,5.6µM*
CCCCC1=CC2=C(c3ccco3)C(=O)C(C)(OC(=O)c3ccc(OC)cc3)C(=O)C2=CN1Cc1ccccc1 (stereo unspecified),18µM*,3%,-4%,?
C/C(=N\NC(=O)C(C)Oc1ccc([N+](=O)[O-])cc1)c1ccccn1 (stereo unspecified),16µM*,-6%[38.3 µM],-5%,-5%
CCOC(=O)Nc1sc(C)nc1-c1ccccc1,2%,3%[38.3 µM],1%,0%
Cc1ccc2nc(/C(C#N)=C/c3ccc(-c4cccc([N+](=O)[O-])c4)o3)[nH]c2c1,-2%,?,-23%,10µM*
CCNC(=S)N/N=C(\C)c1ccc(N2CCOCC2)cc1,0%,1%,0%,22µM*
CC(NC(=O)CSc1nc2c(c(C(F)(F)F)n1)CCc1ccccc1-2)c1ccccc1 (stereo unspecified),2%,-1%,2%,6%
Cc1cc(C(F)(F)F)c2c(N)c(C(=O)Nc3c(Cl)cccc3Cl)sc2n1,0%,4%,2%,-1%
COc1ccc(C2CC(c3ccc(Cl)cc3)=NN2c2ccc(S(N)(=O)=O)cc2)cc1 (stereo unspecified),.,7%,-7%,1%
c1cncc(-c2nc(NCc3cccs3)c3ccccc3n2)c1,-5%,0%,-8%,18µM*
C(=Cc1c[nH]c2ccccc12)c1nccc2ccccc12,.,2%,?,8.9µM*
SMILES,Epigenetic reg,PINK1 modulator,Vif-APOBEC3G blk,Vif-A3F inh
Oc1ccccc1-c1nc(NCc2cccnc2)c2ccccc2n1,0%,1%,-1%,?
COCC(=O)Nc1cc(C(=O)N2CCc3ccccc3C2)c2c(c1)nc(-c1ccncc1)n2C,.,0%,.,.
Cc1ccc(CNC(=O)c2cccc3c2C(=O)c2ccc(N4CCCCC4)cc2S3(=O)=O)cc1,.,1%,?,22µM*
CC(C)(C)n1ncc2c(=O)n(Cc3ccc(Cl)c(OC(F)(F)F)c3)cnc21,.,.,-1%,.
Cc1[nH][nH]c(=O)c1C(c1c(C)[nH][nH]c1=O)c1cn(Cc2ccccc2Cl)c2ccccc12,1%,19%,11µM*,-8%
CCCCOc1ccc2c(c1)/C(=C(\C(Cl)=C(Cl)Cl)[N+](=O)[O-])N2,0%,-4%,?,22µM*
CCN1C(=NCCCOC(C)C)N[C@@H](CCc2ccccc2)[C@H](C(=O)NCCCOC(C)C)[C@H]1C,.,22µM*,5%,-7%
COc1cccc(/C=C(\C#N)c2nc3ccc(C)cc3[nH]2)c1,?,10%,?,?
O=C1CSC(=S)N1c1cccnc1,-1%,3%[38.3 µM],1%,-6%
COc1cc(=O)n2c(c1C(=O)N(C)Cc1ccsc1)CCN(Cc1c(C)nn(C)c1Cl)CC2,.,1%,.,.
Cc1ccc(SCc2c(-c3ccccc3)nn(C)c2Cl)cc1,0%,1%,0%,-6%
O=C1c2cccc3c(N4CCCCC4)ccc(c23)C(=O)N1c1ccc(O)cc1,?,?,7.9µM*,?
CCN(CC)c1ccc(/C=C(/C#N)C(=O)NCc2ccccc2)o1,?,32µM*,7%,?
Cc1cc(-c2ccnc(-n3ncc(C(=O)NCC4COCCO4)c3C3CC3)n2)c(C)s1 (stereo unspecified),.,4%,.,.
CCS(=O)(=O)c1nn2c(N)c(/C=C3/C=CC(=O)C(OC)=C3)c(=O)nc2s1,1%,-1%,-8%,20µM*
CCOC(=O)c1c(-c2ccc(C)cc2)csc1NC(=O)/C(C#N)=C/c1ccc(O)c(OC)c1,11µM*,0%,10µM*,?
Cc1cccnc1-c1cccc2c1OC(CNC(=O)Cc1c(C)noc1C)C2 (stereo unspecified),.,0%,.,.
Cc1c(C(=O)N(C)Cc2cscn2)sc2ncnc(NC[C@H]3CCc4ccccc4O3)c12,.,0%,.,.
CCSC1=N/C(=C\c2ccc3c(c2)OCO3)C(=O)S1,1%,-2%,2%,.
Cc1ccc(C(=O)Nc2cnn(-c3ccc(C(=O)N(C)Cc4n[nH]c5c4CCCC5)cc3)c2)c(C)c1,.,-1%,.,.
COCc1ccc(C(=O)N2CCOc3ccc(CN4CCN(c5ccc(F)cc5)CC4)cc3C2)o1,.,0%,.,.
CCCCSc1nc(SCC(=O)NCc2ccco2)c2c3c(sc2n1)COC(C)(CC)C3 (stereo unspecified),-1%,.,1%,0%
O=c1c2ccccc2nc(COc2ccccc2)n1/N=C/c1ccc(O)cc1O,0%,0%,-7%,-7%
COC(=O)c1cc2c(C)c(C)c3ccccn3c-2c1C(=O)OC,?,8%,-7%,?
CCN1C(=O)c2cccc3c(NC(=O)c4ccc5c(c4)OCCO5)ccc1c23,22µM*,?,0%,?
CCOc1ccc(-n2c(-c3ccc(OC)cc3)c[n+]3c2CCCCC3)cc1,0%,16µM*,8%,-16%
O=Cc1c2[nH]c3ccccc3c2cc2[nH]c3ccccc3c12,13µM*!,.,.,.
Cc1cccc(C)c1Nc1nc2ccccc2nc1NS(=O)(=O)c1ccccc1,1%,-1%,-15%,11µM*
